HT1080 IDH1KD tx: HT-1080 IDH1 knockdown cell toxicity (counter line). HT-1080 IDH1 knockdown viability, ATP luminescence, 48 h. actives 2% (n = 360,000). Potency, µM (series often up to 46.1 µM), inactives show at the top dose activity, negative = toxicity, actives largely listed as cytotoxic. AID 686971;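 also: potency is read from the fitted curve at half-maximal effect; 0% = DMSO wells and -100% = cell-free medium wells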
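HT-1080-IDH1KD cells (IDH1 knocked down), 750/well in RPMI with 5% FBS, treated with compound 48 h at 37 degrees C. Viability by CellTiter-Glo luminescence, normalised to DMSO and no-cell wells; concentration-response curves classed.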
TDP1 cell noCPT: qHTS for Inhibitors of human tyrosyl-DNA phosphodiesterase 1 (TDP1): qHTS in cells in absence of CPT. DT40 Tdp1-/- hTDP1 cells, no CPT, ATP luminescence, 48 h. actives 15% (n = 420,000). AID 686978, 2013. Potency, µM (top dose mostly 46.2 µM), without a hit: at the highest dose activity change, negative = growth inhibition, actives largely listed as inhibitors; also: potency is read from the fitted curve at half-maximal effect; nearly all actives have a fitted effect of over 55% in size
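Readout: luminescence from CellTiter-Glo after 30 min in the dark at RT. Cells: DT40 Tdp1-/- with stable hTDP1, 400/well. Exposure: compounds alone, ≥48 hr, 37 °C.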
IL-1B inflam inh: blocks inflammasome-driven IL-1 beta release; THP-1 LPS/ATP IL-1B secretion, AlphaLISA, 16 h; stronger effect = lower value; activity change, % at 57.5 µM; actives 4.7% (n = 360,000); AID 743279; in the data active = activity change below about -50%; inconclusive = mostly about -30% to -49%
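THP-1 cells pretreated 1 hr with compounds (up to 57.5 uM final), then stimulated with LPS (250 ng/mL final) plus ATP (1.25 mM final); secreted IL-1B measured by AlphaLISA after 16 hr, decreased signal indicating inhibition.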
DT40 TDP1 CPT: DT40-hTDP1 cell growth loss with CPT | chicken DT40 Tdp1-/-;hTDP1 cells + 20 nM CPT, ATP luminescence, 48 h | Potency, µM (doses to about 46.2 µM), without a hit: at the highest dose activity change, negative = growth inhibition, most hits filed as inhibitors | actives 12% (n = 420,000) | AID 686979; also: potency is read from the fitted curve at half-maximal effect; nearly all actives have a fitted effect of over 55% in size
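Chicken DT40 Tdp1-/- cells stably complemented with human TDP1 were seeded at 400 cells/well in medium containing 20 nM camptothecin, exposed to pin-transferred compounds, and grown at 37 °C for at least 48 hr. Viability was read as ATP luminescence.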
ELG1 DNA repair: inhibitors of ELG1-dependent DNA repair in HEK293T cells; actives 2.3% (n = 330,000); HEK293T ELG1-luciferase reporter, luminescence, 16 h; DNA damage induced by 5-fluorouridine; Potency, µM (top dose mostly 46.1 µM), inactives show top-dose activity change, negative = inhibition, usual class: inhibitors; also: potency is read from the fitted curve at half-maximal effect; nearly all actives have a fitted effect of over 55% in size
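DMSO vehicle served as the neutral condition. Each well held 2,000 cells given 5-fluorouridine plus compound; after 16 hr at 37 °C/5% CO2, ONE-Glo was added and luciferase measured 30 min later.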
HT1080-NT tox: kills 2HG-producing HT-1080-NT fibrosarcoma cells. HT-1080-NT fibrosarcoma viability, CellTiter-Glo ATP luminescence, 48 h. Potency, µM (titrated, usually from 46.1 µM), without a hit: at the top dose activity, negative = less viability, usual class: cytotoxic. actives 1.6% (n = 360,000). AID 686970;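 also: NT is the 2HG producing partner of a matched IDH1 knockdown line; potency is read from the fitted curve at half-maximal effect; 0% = DMSO-treated cells and -100% = media-only wells without cells; nearly all actives have a fitted effect of over 55% in size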
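750 cells/well, RPMI + 5% FBS; 2 h settle, compound pin-transfer, 48 h at 37 degrees C. CellTiter-Glo 10 min RT, luminescence. Normalized to DMSO and media-only wells.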
* hit, by the source's call; [ ] = remark or other dose. Most compounds without a hit are left out; they make up all but 19% or so of the library. Unless noted, calls follow the shape of the dose curve; as a rule, active = well fitted curve in the direction sought with a large enough effect; inconclusive = small, poorly fitted or top-dose-only effect, or another doubt; inactive = no such curve, though single readings can be large; an effect the other way counts as inactive or inconclusive. Unless noted, % is scaled to controls: 0 for no effect and ±100 for the full control effect.

What do the screens show for `CC12CCC(C1)C(C)(C)C2=O` (stereo not drawn)?
TDP1 cell noCPT: -1%; DT40 TDP1 CPT: -27%

How did Cc1ccc(NC(=O)CS(=O)Cc2nc(-c3ccc(C)cc3)oc2C)cc1 (stereo not drawn) do in these assays?
HT1080 IDH1KD tx: 0%; TDP1 cell noCPT: 21µM*; IL-1B inflam inh: -9; DT40 TDP1 CPT: inconclusive; ELG1 DNA repair: -20%; HT1080-NT tox: 1%

Results for CCc1nc(SCC(=O)c2ccccc2)c2ccccc2n1 ?
HT1080 IDH1KD tx: -7%; TDP1 cell noCPT: 13µM*; IL-1B inflam inh: inconclusive; DT40 TDP1 CPT: inconclusive; ELG1 DNA repair: inconclusive; HT1080-NT tox: -1%

How did COc1ccc(C(NC(=O)C2CCN(CCOc3ccccc3)CC2)c2ccccn2)cc1 (stereo not drawn) do in these assays?
HT1080 IDH1KD tx: 2%; TDP1 cell noCPT: -7%; IL-1B inflam inh: -13; DT40 TDP1 CPT: 14%; HT1080-NT tox: -4%

Results for c1ccc(CCCCN2CCN=C2Nc2ccccc2)cc1 ?
HT1080 IDH1KD tx: -10%; TDP1 cell noCPT: 16µM*; IL-1B inflam inh: -4; DT40 TDP1 CPT: inconclusive; ELG1 DNA repair: -6%; HT1080-NT tox: -5%

Results for CC(C)Cc1ccc(CN2CCCC(NC(=O)CCn3cnnn3)C2)cc1 (stereo not drawn) ?
HT1080 IDH1KD tx: -2%; TDP1 cell noCPT: inconclusive; IL-1B inflam inh: -60*; DT40 TDP1 CPT: inconclusive; ELG1 DNA repair: 0%; HT1080-NT tox: -6%

Results for Cc1ccc(CCC(=O)Nc2ncc(Cc3cccc(Cl)c3Cl)s2)o1 ?
HT1080 IDH1KD tx: inconclusive; TDP1 cell noCPT: 0.016µM*; IL-1B inflam inh: 14; DT40 TDP1 CPT: 0.023µM*; ELG1 DNA repair: 8%; HT1080-NT tox: 0.73µM*

How did COc1ccc(NC(=S)N2CCC(Cc3ccccc3)CC2)cc1 do in these assays?
HT1080 IDH1KD tx: 0%; TDP1 cell noCPT: 5.2µM*; IL-1B inflam inh: -58*; DT40 TDP1 CPT: 10µM*; ELG1 DNA repair: inconclusive; HT1080-NT tox: -4%

How did COc1ccc(-c2nc3ncccc3o2)cc1NC(=O)c1cccs1 do in these assays?
HT1080 IDH1KD tx: 12%; TDP1 cell noCPT: 15µM*; IL-1B inflam inh: -6; DT40 TDP1 CPT: -20%; ELG1 DNA repair: -10%; HT1080-NT tox: 6%

Results for Cc1cccc(S(=O)(=O)c2cn(Cc3ccccc3)c3cc(N4CCCCC4C)c(F)cc3c2=O)c1 (stereo not drawn) ?
TDP1 cell noCPT: inconclusive; DT40 TDP1 CPT: -58%

How did Cc1ccc(C)n1C1CCS(=O)(=O)C1 (stereo not drawn) do in these assays?
HT1080 IDH1KD tx: -15%; TDP1 cell noCPT: inconclusive; IL-1B inflam inh: -16; DT40 TDP1 CPT: inconclusive; ELG1 DNA repair: 18%; HT1080-NT tox: -20%

Results for CC1(c2ccccc2)NC(=O)N(CC(=O)Nc2ccccc2N2CCCCC2)C1=O (stereo not drawn) ?
HT1080 IDH1KD tx: 5%; TDP1 cell noCPT: inconclusive; IL-1B inflam inh: 1; DT40 TDP1 CPT: inconclusive; ELG1 DNA repair: inconclusive; HT1080-NT tox: 15%

What do the screens show for `O=C(OCCc1cc2ccccc2c(=O)o1)c1cccc(Br)c1`?
HT1080 IDH1KD tx: 4%; TDP1 cell noCPT: -8%; IL-1B inflam inh: -1; DT40 TDP1 CPT: inconclusive; ELG1 DNA repair: 11%; HT1080-NT tox: 27%

What do the screens show for `O=C(c1ccccc1Cl)N1CCCCC1CCN1CCCCC1` (stereo not drawn)?
TDP1 cell noCPT: -6%; DT40 TDP1 CPT: -21%

How did COc1ccc(O)c(CN2CCCN(c3nc(C)c4cc(C)c(C)cc4n3)CC2)c1 do in these assays?
TDP1 cell noCPT: -14%; DT40 TDP1 CPT: -1%[9.04 µM]

How did CC1(C(=O)Nc2ccc3c(c2)OCCO3)CN(S(C)(=O)=O)CC(=O)N1CCc1ccc(O)cc1 (stereo not drawn) do in these assays?
HT1080 IDH1KD tx: 0%; TDP1 cell noCPT: 1%; IL-1B inflam inh: 23; DT40 TDP1 CPT: 0%; HT1080-NT tox: 32%

Results for O=C(NC1CC1)c1ccc(CSCc2cccc(F)c2)o1 ?
HT1080 IDH1KD tx: -6%; TDP1 cell noCPT: inconclusive; IL-1B inflam inh: 5; DT40 TDP1 CPT: inconclusive; ELG1 DNA repair: -5%; HT1080-NT tox: 11%

What do the screens show for `O=S(=O)(c1ccc(N2CCN(c3ccc(F)cc3)CC2)cc1)N1CCCC1`?
HT1080 IDH1KD tx: -6%; TDP1 cell noCPT: -13%; IL-1B inflam inh: 17; DT40 TDP1 CPT: -2%; ELG1 DNA repair: 0%; HT1080-NT tox: 13%

Results for Cc1cccc(C)c1OCC(=O)Nc1c(C(=O)c2ccccc2)oc2ccccc12 ?
TDP1 cell noCPT: -25%; DT40 TDP1 CPT: 1%

What do the screens show for `O=C(Nc1ccn(CCOC(=O)c2ccccc2)c(=O)n1)c1ccccc1`?
HT1080 IDH1KD tx: 6%; TDP1 cell noCPT: -29%; IL-1B inflam inh: 27; DT40 TDP1 CPT: -7%; HT1080-NT tox: 2%

Results for COc1ccc(/C=C/C(=O)c2ccc3ccccc3c2O)cc1CN1CCOCC1 ?
HT1080 IDH1KD tx: -12%; TDP1 cell noCPT: 18µM*; IL-1B inflam inh: -67*; DT40 TDP1 CPT: inconclusive; ELG1 DNA repair: -16%; HT1080-NT tox: -27%

What do the screens show for `CCCCNC(=O)CCC(=O)NNc1nc2ccccc2c2nc(-c3ccccc3)nn12`?
HT1080 IDH1KD tx: -10%; TDP1 cell noCPT: 23µM*; IL-1B inflam inh: 22; DT40 TDP1 CPT: inconclusive; ELG1 DNA repair: -28%; HT1080-NT tox: -17%

How did Cc1ccc(-c2csc(N3CCC(NS(=O)(=O)c4ccc5c(c4)OCCO5)CC3)n2)cc1 do in these assays?
HT1080 IDH1KD tx: -29%; TDP1 cell noCPT: 15µM*; IL-1B inflam inh: -27; DT40 TDP1 CPT: inconclusive; ELG1 DNA repair: -6%; HT1080-NT tox: -20%

Source: PubChem BioAssay (National Center for Advancing Translational Sciences (NCATS))
